# Experimental data taken from article PMC5540273 (PLoS ONE, 2017).
# Several values for one entry are separate records, joined by “and”; a condition that tells them apart may be missing. Equal values may be shown once. Read-outs that look alike come from different tables or passages of the source.
# Legend:
# LYN = conditions: concentration: 1 μM, replicates: in singlicate; n = 1
# LZK = tested on: T1, LZK; conditions: concentration: 1 μM, replicates: in singlicate; n = 1
# T1 construct: gene MAP3K13
# MAK = conditions: n = 1
# MAP3K15 = conditions: n = 1
# MAP3K1 = conditions: n = 1
# MAP3K2 = conditions: n = 1
# MAP3K3 = conditions: concentration: 1 μM, replicates: in singlicate; n = 1
# MAP3K4 = conditions: n = 1
# MAP4K2 = conditions: concentration: 1 μM, replicates: in singlicate; n = 1
# MAP4K3 = conditions: n = 1
# MAP4K4 = conditions: concentration: 1 μM, replicates: in singlicate; n = 1
# MAP4K5 = conditions: concentration: 1 μM, replicates: in singlicate; n = 1
# MAPKAPK2 = conditions: n = 1
# MAPKAPK5 = conditions: concentration: 1 μM, replicates: in singlicate; n = 1
# MARK1 = conditions: n = 1
# MARK2 = conditions: concentration: 1 μM, replicates: in singlicate; n = 1
# MARK3 = conditions: concentration: 1 μM, replicates: in singlicate; n = 1
# MARK4 = conditions: n = 1
# MAST1 = conditions: concentration: 1 μM, replicates: in singlicate; n = 1
# MEK1 = tested on: T2, MEK1; conditions: concentration: 1 μM, replicates: in singlicate; n = 1
# T2 construct: gene MAP2K1
# [1] = concentration: 1 μM, replicates: in singlicate
# [2] = concentration: 1 μM,replicates: in singlicate, 1 µM
# 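Note: KINOMEscan kinase panel screen.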
smiles,measurement,setting,value
Cn1cncc1-c1ccc2ncnc(Nc3ccc(OCc4ccccc4)cc3)c2c1 [GW320571],%Inh,LYN,2%
same,%Inh,LZK,0%
same,%Inh,MAK; [1],15%
same,%Inh,MAP3K15; [1],0%
same,%Inh,MAP3K1; [1],18%
same,%Inh,MAP3K2; [1],10%
same,%Inh,MAP3K3,0%
same,%Inh,MAP3K4; [1],19%
same,%Inh,MAP4K2,0%
same,%Inh,MAP4K3; [1],16%
same,%Inh,MAP4K4,25%
same,%Inh,MAP4K5,21%
same,%Inh,MAPKAPK2; [1],21%
same,%Inh,MAPKAPK5,0%
same,%Inh,MARK1; [1],0%
same,%Inh,MARK2,0%
same,%Inh,MARK3,0%
same,%Inh,MARK4; [1],2%
same,%Inh,MAST1,0%
same,%Inh,MEK1,11%
Cc1ccc(-c2cc(-c3c[nH]nc3-c3ccccn3)ccn2)cc1 [GW684088],%Inh,LYN,1%
same,%Inh,LZK,44%
same,%Inh,MAK; [1],0%
same,%Inh,MAP3K15; [1],0%
same,%Inh,MAP3K1; [1],9%
same,%Inh,MAP3K2; [1],0%
same,%Inh,MAP3K3,0%
same,%Inh,MAP3K4; [1],4%
same,%Inh,MAP4K2,0%
same,%Inh,MAP4K3; [1],0%
same,%Inh,MAP4K4,58%
same,%Inh,MAP4K5,0%
same,%Inh,MAPKAPK2; [1],0%
same,%Inh,MAPKAPK5,0%
same,%Inh,MARK1; [1],0%
same,%Inh,MARK2,14%
same,%Inh,MARK3,0%
same,%Inh,MARK4; [1],4%
same,%Inh,MAST1,64%
same,%Inh,MEK1,9%
CSc1nn2c(=O)cc(N3CCOCC3)nc2n1Cc1cccc(C(F)(F)F)c1C [GSK2363608],%Inh,LYN,0%
same,%Inh,LZK,0%
same,%Inh,MAK; [2],24% and 15%
same,%Inh,MAP3K15; [2],5% and 0%
same,%Inh,MAP3K1; [2],12% and 6%
same,%Inh,MAP3K2; [2],10% and 13%
same,%Inh,MAP3K3,0%
same,%Inh,MAP3K4; [2],18% and 30%
same,%Inh,MAP4K2,0%
same,%Inh,MAP4K3; [2],0% and 10%
same,%Inh,MAP4K4,0%
same,%Inh,MAP4K5,0%
same,%Inh,MAPKAPK2; [2],2% and 27%
same,%Inh,MAPKAPK5,0%
same,%Inh,MARK1; [2],9% and 0%
same,%Inh,MARK2,0%
same,%Inh,MARK3,0%
same,%Inh,MARK4; [2],15% and 0%
same,%Inh,MAST1,0%
same,%Inh,MEK1,0%
Cc1cc(-c2ccc3c(c2)CC[C@@H](N[C@@H](C)c2ccccc2)C3)cnc1N.Cl [GW412617],%Inh,LYN,0%
same,%Inh,LZK,7%
same,%Inh,MAK; [1],15%
same,%Inh,MAP3K15; [1],0%
same,%Inh,MAP3K1; [1],17%
same,%Inh,MAP3K2; [1],20%
same,%Inh,MAP3K3,0%
same,%Inh,MAP3K4; [1],0%
same,%Inh,MAP4K2,97.4%
same,%Inh,MAP4K3; [1],36%
same,%Inh,MAP4K4,17%
same,%Inh,MAP4K5,41%
same,%Inh,MAPKAPK2; [1],13%
same,%Inh,MAPKAPK5,0%
same,%Inh,MARK1; [1],4%
same,%Inh,MARK2,10%
same,%Inh,MARK3,32%
same,%Inh,MARK4; [1],14%
same,%Inh,MAST1,0%
same,%Inh,MEK1,0%
Cc1cccc(-c2cc(Nc3ccncc3)c3ccccc3n2)n1 [GSK223675],%Inh,LYN,0%
same,%Inh,LZK,0%
same,%Inh,MAK; [1],22%
same,%Inh,MAP3K15; [1],0%
same,%Inh,MAP3K1; [1],5%
same,%Inh,MAP3K2; [1],0%
same,%Inh,MAP3K3,0%
same,%Inh,MAP3K4; [1],21%
same,%Inh,MAP4K2,0%
same,%Inh,MAP4K3; [1],0%
same,%Inh,MAP4K4,0%
same,%Inh,MAP4K5,0%
same,%Inh,MAPKAPK2; [1],13%
same,%Inh,MAPKAPK5,0%
same,%Inh,MARK1; [1],0%
same,%Inh,MARK2,0%
same,%Inh,MARK3,0%
same,%Inh,MARK4; [1],0%
same,%Inh,MAST1,0%
same,%Inh,MEK1,0%
CN1C(=O)C(Nc2ccc(Cl)c(C(=O)O)c2)=C(c2ccc(Cl)cc2)C1=O [SB-404290],%Inh,LYN,0%
same,%Inh,LZK,0%
same,%Inh,MAK; [1],0%
same,%Inh,MAP3K15; [1],45%
same,%Inh,MAP3K1; [1],16%
same,%Inh,MAP3K2; [1],21%
same,%Inh,MAP3K3,12%
same,%Inh,MAP3K4; [1],9%
same,%Inh,MAP4K2,21%
same,%Inh,MAP4K3; [1],0%
same,%Inh,MAP4K4,0%
same,%Inh,MAP4K5,0%
same,%Inh,MAPKAPK2; [1],23%
same,%Inh,MAPKAPK5,12%
same,%Inh,MARK1; [1],0%
same,%Inh,MARK2,27%
same,%Inh,MARK3,0%
same,%Inh,MARK4; [1],13%
same,%Inh,MAST1,42%
same,%Inh,MEK1,0%
O=C1NC(=O)C(N2CCc3ccccc32)=C1c1ccccc1Cl [SB-373598],%Inh,LYN,17%
same,%Inh,LZK,0%
same,%Inh,MAK; [1],9%
same,%Inh,MAP3K15; [1],9%
same,%Inh,MAP3K1; [1],23%
same,%Inh,MAP3K2; [1],4%
same,%Inh,MAP3K3,4%
same,%Inh,MAP3K4; [1],29%
same,%Inh,MAP4K2,21%
same,%Inh,MAP4K3; [1],1%
same,%Inh,MAP4K4,26%
same,%Inh,MAP4K5,24%
same,%Inh,MAPKAPK2; [1],33%
same,%Inh,MAPKAPK5,8%
same,%Inh,MARK1; [1],9%
same,%Inh,MARK2,10%
same,%Inh,MARK3,0%
same,%Inh,MARK4; [1],17%
same,%Inh,MAST1,0%
same,%Inh,MEK1,13%
Cn1ccc2ncnc(Oc3ccc(NC(=O)Nc4ccccc4)cc3)c21,%Inh,LYN,6%
same,%Inh,LZK,9%
same,%Inh,MAK; [1],6%
same,%Inh,MAP3K15; [1],0%
same,%Inh,MAP3K1; [1],0%
same,%Inh,MAP3K2; [1],0%
same,%Inh,MAP3K3,11%
same,%Inh,MAP3K4; [1],10%
same,%Inh,MAP4K2,0%
same,%Inh,MAP4K3; [1],18%
same,%Inh,MAP4K4,0%
same,%Inh,MAP4K5,0%
same,%Inh,MAPKAPK2; [1],0%
same,%Inh,MAPKAPK5,0%
same,%Inh,MARK1; [1],11%
same,%Inh,MARK2,0%
same,%Inh,MARK3,50%
same,%Inh,MARK4; [1],10%
same,%Inh,MAST1,18%
same,%Inh,MEK1,0%
Clc1cc(Cl)cc(Nc2ccnc(Nc3cc(Cl)cc(Cl)c3)n2)c1 [GSK175726],%Inh,LYN,23%
same,%Inh,LZK,0%
same,%Inh,MAK; [1],25%
same,%Inh,MAP3K15; [1],0%
same,%Inh,MAP3K1; [1],0%
same,%Inh,MAP3K2; [1],0%
same,%Inh,MAP3K3,0%
same,%Inh,MAP3K4; [1],0%
same,%Inh,MAP4K2,0%
same,%Inh,MAP4K3; [1],0%
same,%Inh,MAP4K4,0%
same,%Inh,MAP4K5,0%
same,%Inh,MAPKAPK2; [1],0%
same,%Inh,MAPKAPK5,0%
same,%Inh,MARK1; [1],0%
same,%Inh,MARK2,16%
same,%Inh,MARK3,0%
same,%Inh,MARK4; [1],0%
same,%Inh,MAST1,0%
same,%Inh,MEK1,0%
CC1=C(C(=O)Nc2cc3cn[nH]c3cc2F)C(c2ccc(C(F)(F)F)cc2)CC(=O)N1 (centres unmarked) [GSK429286],%Inh,LYN,0%
same,%Inh,LZK,0%
same,%Inh,MAK; [1],0%
same,%Inh,MAP3K15; [1],16%
same,%Inh,MAP3K1; [1],30%
same,%Inh,MAP3K2; [1],3%
same,%Inh,MAP3K3,0%
same,%Inh,MAP3K4; [1],0%
same,%Inh,MAP4K2,0%
same,%Inh,MAP4K3; [1],0%
same,%Inh,MAP4K4,59%
same,%Inh,MAP4K5,75%
same,%Inh,MAPKAPK2; [1],21%
same,%Inh,MAPKAPK5,0%
same,%Inh,MARK1; [1],0%
same,%Inh,MARK2,0%
same,%Inh,MARK3,0%
same,%Inh,MARK4; [1],0%
same,%Inh,MAST1,0%
same,%Inh,MEK1,0%
